Calls of active or inactive are those of the source.
How the values were obtained:
[1] = test system: Plasmodium falciparum Sir2 (PF13_0152, Sir2A); assay: Plasmodium falciparum Sir2A binding compounds – biochemical, small-molecule microarray, 635 nm fluorescence, primary screen (AID 1098); conditions: fluorescence 635 nm, higher = more signal;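 also: score merges spot fluorescence intensity with its signal-to-noise ratio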
[2] = probe aDKK1 binding to arrayed compounds – biochemical, biotinylated probe, 635/667 nm fluorescence, primary screen (AID 1099); conditions: small-molecule microarray, higher = more signal;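 also: score merges 667nm spot fluorescence with signal to noise across triplicate slides; reference of the scale not given here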
[3] = probe aCHRDL2 binding to arrayed compounds – biochemical, biotinylated probe, 635/667 nm fluorescence, primary screen (AID 1100); conditions: small-molecule microarray, higher = more signal
[4] = change in splice reporter luminescence, either direction, cell-based, HEK293, spliceosome inhibition project, primary screen (AID 1101); conditions: HEK293 splicing luciferase reporter, 24 h, higher = more signal, called active from +8 up or from −8 down;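 also: HEK293 cells carrying a splicing-competent luciferase reporter gene; test concentration not given here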
[5] = target: Fibroblast growth factor 10 (Homo sapiens) (UniProt O15520); assay: compounds binding fibroblast growth factor 10 – biochemical, small-molecule microarray, 635 nm fluorescence, primary screen (AID 1102); conditions: FGF10 binding, fluorescence 635 nm, higher = more signal
Chain of Fibroblast growth factor 10 (Homo sapiens) (O15520 whole entry, looked up): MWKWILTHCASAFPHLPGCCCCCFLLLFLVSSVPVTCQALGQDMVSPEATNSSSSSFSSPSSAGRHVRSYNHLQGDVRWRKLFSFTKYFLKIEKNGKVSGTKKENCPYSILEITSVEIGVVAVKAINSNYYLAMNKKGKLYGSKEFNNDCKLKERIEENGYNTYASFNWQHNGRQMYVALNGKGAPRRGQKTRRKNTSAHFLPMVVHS

[6] = test system: glycogen synthase kinase-3 (GSK3A per assay name; protocol says GSK3B); assay: compounds binding glycogen synthase kinase-3 – biochemical, small-molecule microarray, 635 nm fluorescence, GSK3A, primary screen (AID 1103); conditions: fluorescence 635 nm, higher = more signal; also: the record names both GSK3A and GSK3B
[7] = target: Epidermal growth factor receptor (Homo sapiens) (UniProt P00533); assay: compounds binding epidermal growth factor receptor – biochemical, small-molecule microarray, 635 nm fluorescence, primary screen (AID 1104); conditions: EGFR binding, higher = more signal;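 also: score merges 667 nm emission intensity with spot signal to noise over triplicate slides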
Chain of Epidermal growth factor receptor (Homo sapiens) (P00533 whole entry, looked up): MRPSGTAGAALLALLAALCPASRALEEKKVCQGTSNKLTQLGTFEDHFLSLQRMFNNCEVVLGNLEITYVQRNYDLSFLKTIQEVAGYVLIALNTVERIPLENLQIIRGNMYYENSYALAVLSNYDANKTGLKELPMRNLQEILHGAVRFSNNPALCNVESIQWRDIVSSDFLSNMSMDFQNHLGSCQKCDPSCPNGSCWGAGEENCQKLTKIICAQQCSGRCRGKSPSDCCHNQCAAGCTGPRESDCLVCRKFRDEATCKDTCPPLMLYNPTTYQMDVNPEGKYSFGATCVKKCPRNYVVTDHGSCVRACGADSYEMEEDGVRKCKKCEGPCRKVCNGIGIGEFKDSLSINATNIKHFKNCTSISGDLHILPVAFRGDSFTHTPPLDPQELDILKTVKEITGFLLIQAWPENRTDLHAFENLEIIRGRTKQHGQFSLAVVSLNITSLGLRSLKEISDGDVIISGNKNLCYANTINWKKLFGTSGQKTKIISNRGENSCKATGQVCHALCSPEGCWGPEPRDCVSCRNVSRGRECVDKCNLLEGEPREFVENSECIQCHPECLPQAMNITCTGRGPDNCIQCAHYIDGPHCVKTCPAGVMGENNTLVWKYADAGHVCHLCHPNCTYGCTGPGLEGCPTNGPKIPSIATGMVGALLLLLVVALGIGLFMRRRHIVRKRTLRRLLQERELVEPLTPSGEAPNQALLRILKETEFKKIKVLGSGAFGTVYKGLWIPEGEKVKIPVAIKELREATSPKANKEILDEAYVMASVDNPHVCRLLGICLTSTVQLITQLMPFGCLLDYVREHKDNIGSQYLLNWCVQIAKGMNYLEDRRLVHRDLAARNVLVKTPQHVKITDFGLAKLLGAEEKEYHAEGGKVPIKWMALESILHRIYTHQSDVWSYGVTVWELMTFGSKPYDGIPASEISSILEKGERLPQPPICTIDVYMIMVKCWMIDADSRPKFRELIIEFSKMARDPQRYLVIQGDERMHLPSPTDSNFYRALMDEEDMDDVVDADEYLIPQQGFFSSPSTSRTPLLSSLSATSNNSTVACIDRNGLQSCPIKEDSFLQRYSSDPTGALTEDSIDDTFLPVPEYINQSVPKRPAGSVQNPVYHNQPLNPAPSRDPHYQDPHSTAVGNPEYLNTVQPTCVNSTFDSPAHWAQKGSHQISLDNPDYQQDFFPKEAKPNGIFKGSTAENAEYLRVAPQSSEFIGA

[8] = target: Follistatin-related protein 3 (Homo sapiens) (UniProt O95633); assay: compounds binding follistatin-related protein 3 – biochemical, small-molecule microarray, 635 nm fluorescence, primary screen (AID 1105); conditions: FSTL3 binding, higher = more signal;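 also: score merges emission near 667 nm and signal to noise per printed spot across three slides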
Chain of Follistatin-related protein 3 (Homo sapiens) (O95633 whole entry, looked up): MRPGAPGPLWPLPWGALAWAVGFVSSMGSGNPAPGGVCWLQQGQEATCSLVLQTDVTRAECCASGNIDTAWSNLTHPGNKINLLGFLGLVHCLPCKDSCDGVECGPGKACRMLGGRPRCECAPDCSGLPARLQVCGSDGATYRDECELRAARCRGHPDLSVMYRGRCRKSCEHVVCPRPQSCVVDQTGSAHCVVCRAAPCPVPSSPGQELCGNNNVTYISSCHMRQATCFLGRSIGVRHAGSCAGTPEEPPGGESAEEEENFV

[9] = target: Dickkopf-related protein 1 (Homo sapiens) (UniProt O94907); assay: small molecules binding DKK1 protein – biochemical, small-molecule microarray, 635 nm fluorescence scan, primary screen (AID 1106); conditions: higher = more signal;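 also: score merges emission near 667 nm with signal to noise over three replicate slides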
Chain of Dickkopf-related protein 1 (Homo sapiens) (O94907 whole entry, looked up): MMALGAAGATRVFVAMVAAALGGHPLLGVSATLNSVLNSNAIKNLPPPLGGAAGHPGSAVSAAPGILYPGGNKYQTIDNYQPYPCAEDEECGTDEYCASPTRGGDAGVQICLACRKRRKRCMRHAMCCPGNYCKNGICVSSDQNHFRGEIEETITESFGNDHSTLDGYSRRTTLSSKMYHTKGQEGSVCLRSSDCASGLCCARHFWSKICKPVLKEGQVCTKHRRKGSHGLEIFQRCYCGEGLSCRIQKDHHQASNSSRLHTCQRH

[10] = test system: Inhibin beta A chain (activin A); assay: small molecules binding activin A – biochemical, small-molecule microarray, 635 nm fluorescence scan, primary screen (AID 1107); conditions: INHBA, higher = more signal;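 also: mouse activin A protein probed at 4.33 µg/mL on printed slides; score merges bound-protein fluorescence near 667 nm with spot signal-to-noise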

Structure (SMILES)	composite z-score [1]	composite z-score [2]	composite z-score [3]	z-score [4]	composite z-score [5]	composite z-score [6]	composite z-score [7]	composite z-score [8]	composite z-score [9]	composite z-score [10]
COc1ccc([Si](C)(C)[C@@H]2[C@@H](CCO)O[C@]3(C(=O)N(Cc4ccccc4)c4ccc(N5CCOC5=O)cc43)[C@H]2C)cc1	1.54	0.0274	-0.0546	-1.64 (inactive)	0.24	0.624	0.254	0.637	0.406	0.729
COc1ccc([Si](C)(C)[C@H]2[C@H](CC(=O)N3Cc4ccccc4C[C@H]3CO)O[C@@]3(C(=O)N(Cc4ccc(N5CCOC5=O)cc4)c4ccccc43)[C@@H]2C)cc1	0.149	-0.161	-0.345	-0.817 (inactive)	0.878	0.676	1.03	1.04	0.929	1.05
C=CCN1C(=O)[C@]2(CCS(=O)(=O)c3ccccc3)N=C(c3ccc(OCCCO)cc3)O[C@@H]2c2ccccc21	1.38	-0.317	0.7	-1.81 (inactive)	0.732	1.29	0.387	1.43	0.466	1.18
CN(C)C(=O)[C@@]1(Cc2ccccc2)N=C(c2ccc(OCCCO)cc2)O[C@H]1c1ccccc1	1.46	1.26	1.24	-0.24 (inactive)	1.2	1.18	-0.591	0.109	-0.273	0.139
CCCCC(CC)C(O)C1C=CC2C(=O)N(c3ccccc3)C(=O)C2N1Nc1ccc(C#N)cc1 (stereo not given)	0.976	1.33	0.813	0.037 (inactive)	1.11	1.32	0.217	1.28	0.0492	0.783
CCCN1C(=O)[C@]2(Cc3ccccc31)N=C(c1ccc(OCCCO)cc1)O[C@@H]2c1ccccc1	1.07	0.0194	0.865	-0.898 (inactive)	0.592	1.26	-0.489	0.515	-0.303	0.72
CCOC(=O)C1=CC[C@@H](c2ccccc2)N(S(=O)(=O)c2ccc(C)cc2)[C@H]1c1ccccc1	0.264	0.769	0.54	-0.387 (inactive)	0.356	0.738	-0.404	0.397	-0.187	0.903
CS(=O)(=O)CCOC(=O)C1=CC(c2ccc(CO)cc2)=CC(C2CC2)N(Cc2sc3ccccc3c2Cl)C=C1C(=O)OCCS(C)(=O)=O (stereo not given)	0.677	0.251	0.365	2.53 (inactive)	0.686	0.519	0.645	1.21	0.334	1.63
CCCC[C@@H]1C[C@H]1[C@@H](NC(=O)c1cccs1)c1ccccc1C(F)(F)F	0.67	0.445	0.49	-0.701 (inactive)	-0.0251	1.23	-0.531	-0.697	-0.291	0.978
C=CC[C@@]1(C(=O)NCCCOC)N=C(c2ccc(OCCCO)cc2)O[C@@H]1c1ccccc1	1.7	2.31	1.36	-1.39 (inactive)	0.311	0.326	-0.848	-0.439	-0.666	0.923
COCCOC(=O)N1C(=O)[C@@]2(c3ccccc31)[C@H](c1ccc(O)cc1)N1[C@H](c3ccccc3)[C@H](c3ccccc3)OC(=O)[C@H]1[C@@H]2C(=O)N1CCN(c2ncccn2)CC1	1.45	0.0484	0.419	-0.225 (inactive)	1.04	1.11	0.194	0.466	0.259	0.922
COC(=O)C/C=C/C[C@]1(O)C(=O)N(C)c2ccccc21	-0.262	-0.299	-0.802	-1.38 (inactive)	0.791	0.605	0.784	0.616	0.949	0.587
[N-]=[N+]=Nc1ccccc1[C@@H]1OC(c2ccc(OCCCO)cc2)=N[C@]1(Cc1ccccc1)C(=O)N1CCCCC1	1.16	0.374	0.711	0.745 (inactive)	1.43	0.769	0.332	1.07	-0.0165	0.441
C=CCNC(=O)[C@H]1[C@@H]2C(=O)O[C@@H](c3ccccc3)[C@@H](c3ccccc3)N2[C@@H](c2ccccc2OCCO)[C@]12C(=O)N(C(=O)OCCOC)c1ccc(C#CC3(O)CCCCCC3)cc12	1.32	-0.115	0.457	-0.725 (inactive)	1.13	0.562	0.383	0.502	-0.515	1.07
CC1=C2[C@@H](CCc3ccccc3)OB(O)C[C@@H]2[C@@H]2C(=O)N(Cc3ccccc3)C(=O)[C@@H]2C1	0.294	-0.155	-0.395	0.81 (inactive)	0.631	0.717	0.427	0.746	0.405	0.654
CCOC(=O)C[C@H]1[C@H](OC(=O)c2ccc(C(=O)c3ccccc3)cc2)[C@@H](NC(=O)C2CCCCC2)c2cc(OCCCO)ccc2N1C(=O)c1ccc2ccccc2n1	0.698	-0.0699	-0.125	0.112 (inactive)	0.839	0.432	0.34	1.03	0.595	0.456
CCCC[C@@H](O)C1=C(COC)C[C@H]2C(=O)N(Cc3ccccc3)C(=O)[C@H]2[C@H]1CO	0.516	-0.449	-0.815	0.296 (inactive)	0.822	0.464	0.26	1	0.972	0.44

Structure (SMILES)	composite z-score [1]	composite z-score [2]	composite z-score [3]	z-score [4]	composite z-score [5]	composite z-score [6]	composite z-score [7]	composite z-score [8]	composite z-score [9]	composite z-score [10]
CC1CC/C=C\[C@H]2OC34C=CCN(Cc5ccccc5)C(=O)[C@H]3N(C(CO)C(C)C)C(=O)[C@@H]4C2C(=O)O1 (stereo not given in full)	0.659	-0.239	0.146	-0.124 (inactive)	-0.871	-0.484	-0.471	-0.902	-0.415	1.09
COC(=O)[C@@]1(Cc2ccc(OC)cc2)[C@H]2c3cc(C(=O)N(C)C)n(Cc4ccc(OC(F)(F)F)cc4)c3C[C@H]2CN1C(=O)c1ccccc1	0.518	0.34	1.15	1.32 (inactive)	-0.19	-0.448	-0.274	-0.558	-0.995	0.771
O=C(c1ccccc1)N1C(=O)[C@]2(Cc3ccccc31)N=C(c1ccc(OCCCO)cc1)O[C@@H]2c1ccccc1	1.2	-0.0088	0.339	-0.936 (inactive)	1.42	1.31	0.0998	0.554	0.405	0.0538
CCCC=C(CCC)[C@@H](NS(=O)(=O)CC12CCC(CC1=O)C2(C)C)c1ccc(C(=O)OC)cc1 (stereo not given in full)	0.765	0.615	0.143	-0.422 (inactive)	0.5	0.233	0.273	0.337	0.336	-0.0344
CC(=O)N1CC2(CC2)CC1c1ccccc1 (stereo not given)	-0.295	0.234	-0.0067	0.665 (inactive)	0.281	0.152	0.461	-0.154	-0.0538	0.791
C=CC[C@]1(C(=O)N2CCOCC2)COC(c2ccc(OCCCO)cc2)=N1	1.76	-0.016	0.431	-0.612 (inactive)	0.66	0.438	-0.238	0.264	0.188	0.976
NC(=O)NCC#Cc1ccc2c(c1)[C@]1(C(=O)N2)[C@H](c2ccccc2OCCO)N2[C@H](c3ccccc3)[C@H](c3ccccc3)OC(=O)[C@H]2[C@@H]1C(=O)NC[C@H](O)c1ccccc1	0.342	-0.224	0.699	-1.14 (inactive)	-0.491	-0.659	-0.895	-0.355	-0.548	0.472
O=c1cccc(-c2ccc([N+](=O)[O-])cc2)o1	-0.632	-0.0855	-0.512	-1.49 (inactive)	0.274	0.959	0.574	0.534	0.0662	1.22
CCOC(=O)C[C@H]1[C@H](OC(=O)c2ccc(-c3ccccc3)cc2)[C@@H](NC(=O)CC(C)C)c2cc(OCCCO)ccc2N1C(=O)c1ccc2ccccc2n1	0.988	-0.239	-0.39	-0.725 (inactive)	0.636	0.0685	0.239	0.47	0.273	0.0746
CCCCCN1CC=CC23O[C@@H]4C=CCCOC(=O)C4[C@H]2C(=O)N(CCCCCCO)[C@@H]3C1=O (stereo not given in full)	0.788	-0.467	-0.272	2.61 (inactive)	0.0027	-0.284	-0.547	-1.01	-0.69	-0.206
COc1ccc([Si](C)(C)[C@@H]2[C@@H](CCO)O[C@]3(C(=O)N(Cc4ccccc4)c4ccc(N5C(=O)c6cccc7cccc5c67)cc43)[C@H]2C)cc1	1.42	0.0194	0.42	-0.884 (inactive)	-0.231	-0.642	-0.0299	-0.448	-0.0876	-0.344
CCOC(=O)C1=C[C@@H](c2ccccc2)N(S(=O)(=O)c2ccc(C)cc2)[C@H]1c1ccc(OC)cc1	0.979	1.16	1.05	-0.71 (inactive)	0.957	0.938	0.561	0.652	0.0786	1.25
[N-]=[N+]=NCc1ccccc1[C@@H]1OC(c2ccc(OCCCO)cc2)=N[C@]1(CCS(=O)(=O)c1ccccc1)C(=O)O	0.654	0.79	0.95	-0.551 (inactive)	0.559	-0.0623	-0.231	-0.337	-0.713	1
COc1cc(NN2C(C(O)c3ccco3)C=CC3C(=O)N(C)C(=O)C32)cc(OC)c1OC (stereo not given)	1.5	0.88	0.469	0.579 (inactive)	0.138	1.1	-0.169	0.0253	0.216	0.752
C=CCN1Cc2ccccc2[C@@H]2OC(c3ccc(OCCCO)cc3)=N[C@]2(CC=C)C1=O	1.5	2.15	1.07	-1.25 (inactive)	0.862	1.22	0.724	1.48	1.33	1.68
CC(C)=C1C(=O)C(c2ccccc2)=C2CN3C(=O)N(CCc4ccccc4)C(=O)[C@]3(Cc3ccc(C(F)(F)F)cc3)[C@H]21	1.04	1.18	1.3	0.0205 (inactive)	-0.649	-0.0628	-1.22	0.13	-1.7	0.877
